Records with an inconclusive call do not appear. Entries that show only a call come without a potency. Active and inactive are the calls of the source. Calls come from the whole dose curve; as a rule, active = well fitted inhibition curve with a large enough effect; inconclusive = small, poorly fitted or top-dose-only effect; inactive = no such curve, though single readings can be large or run the other way. Where a SMILES comes first, the peptide text is derived from it. [ ]: non-standard residue; d: D form. ξ: configuration not given here. ξPhe(βξ-Me) = CC(c1ccccc1)C(N)C(=O)O; GABA = NCCCC(=O)O
Key:
[1] = test system: Zika virus NS2B-NS3 protease (unlinked complex); assay: Primary screen GU Rhodamine qHTS for Zika virus inhibitors: Unlinked NS2B-NS3 protease assay (AID 1347159); note: nearly all actives have a fitted effect of over 60% in size
How it was run: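 Unlinked NS2B/NS3, 25 nM; Rhod110 peptide, 1.5 microM; compounds, up to 114 microM. Reaction run 15 min at RT in 10 mM Tris-HCl pH 8.0, 0.01% Tween 20; kinetic fluorescence change fitted with a 4-parameter Hill model.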

[2] = test system: Zika virus NS2B-NS3 protease (linked construct); assay: Primary screen NINDS Rhodamine qHTS for Zika virus inhibitors (AID 1347160); note: nearly all actives have a fitted effect of over 55% in size
How it was run: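 Single-chain NS2B-NS3 protease, 25 nM, pH 8.0; compounds preincubated 15 min. Activity: Rhodamine110 release from 1.5 microM substrate over 15 min, room temperature, data fitted to 4-parameter Hill.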

| Structure (SMILES) | Potency [1] | Potency [2] |
| --- | --- | --- |
| COc1cc(/C=C/C=O)cc(OC)c1O[C@@H]1O[C@H](CO)[C@@H](O)[C@H](O)[C@H]1O | inactive | inactive |
| COc1cc(OC)cc(C(=O)Nc2ccc(Cl)c(-c3nc4ccc(N(C)C)cc4[nH]3)c2)c1 | inactive | inactive |
| Cc1c(C(=O)N2CCOc3ccc(-c4ccc(N)nc4)cc3C2)ccc(S(C)(=O)=O)c1F | inactive | inactive |
| COc1cc2ncnc(Nc3ccc(F)c(Cl)c3)c2cc1NC(=O)/C=C/CN1CCCCC1 | inactive | inactive |
| COc1cc(Nc2nc3c(s2)CCCC3c2ccc(F)cc2)ccc1-n1cnc(C)c1 (centres undefined) | inactive | inactive |
| CC(O)/C=C/C1(O)C2(C)COC1(C)CC(O)C2 (centres undefined) | inactive | inactive |
| C=C1C(OC(C)=O)CCC2(C)CC3(OC)OC(=O)C(C)=C3CC12 (centres undefined) | inactive | inactive |
| COc1cccc(C(=O)N2CCN(C(=O)COc3cccc(C)c3)CC2)c1OC | inactive | inactive |
| CC1NC(=O)CCCNC(=O)C(Cc2c[nH]c3ccccc23)NC(=O)C(C)NC(=O)C(C(C)C)NC(=O)C(C(C)c2ccccc2)NC(=O)C(C(C)C)NC1=O (stereo not drawn) (cyclo([GABA]AV[ξPhe(βξ-Me)]VAW); configuration not given here) | inactive | inactive |
| COc1cc2nc(N3CCC(N4CCCCC4)CC3)nc(NC3CCCCCC3)c2cc1OC | inactive | inactive |
| CC(=O)NC[C@H]1CN(c2ccc(N3CCN(C(=O)CO)CC3)c(F)c2)C(=O)O1 | inactive | inactive |
| O=C(NCc1ccccn1)Nc1nnc(-c2ccco2)o1 | inactive | inactive |
| COCCOc1cnc2ccn([C@H](C)c3nnc4c(F)cc(-c5cnn(C)c5)cn34)c(=O)c2c1 | inactive | inactive |
| CN1C2CCC1CC(OC(=O)[C@H](CO)c1ccccc1)C2 (some centres undefined) | inactive | inactive |
| CC12CCC(OC3OC(CO)C(O)C(OC4OC(CO)C(O)C(O)C4O)C3O)CC1=CCC1C2CCC2(C)/C(=C3/COC(=O)C3)CCC12O (centres undefined) | inactive | inactive |
| C=C(C)C(=O)O[C@H]1CC2=CC(C/C(C)=C\[C@H]3OC(=O)C(=C)[C@H]13)OC2=O (some centres undefined) | inactive | inactive |

| Structure (SMILES) | Potency [1] | Potency [2] |
| --- | --- | --- |
| COc1ccc(CCO[C@@H]2O[C@H](CO[C@@H]3OC[C@H](O)[C@H](O)[C@H]3O)[C@@H](O)[C@H](O)[C@H]2O)cc1 | inactive | inactive |
| CN(C)CCCCC(=O)Nc1ccc(NC(=S)NC(=O)c2ccc(C(C)(C)C)cc2)cc1 | inactive | inactive |
| CCN1CCN(Cc2ccc(NC(=O)c3ccc(C)c(/C=C/c4cnc5[nH]ccc5c4OC)c3)cc2C(F)(F)F)CC1 | inactive | inactive |
| O=C1NC(=O)C(c2cn(-c3ccccc3)nc2-c2ccc(F)cc2)N1 (centres undefined) | inactive | inactive |
| COc1cc2c(cc1OC)-c1[nH]nc(Nc3cccc(F)c3)c1C2 | inactive | inactive |
| NCCCNc1ccc(Nc2nccc(Nc3cc(C4CC4)[nH]n3)n2)cc1 | inactive | inactive |
| CC1(C)CC[C@]2(C(=O)O)CC[C@]3(C)C(=CCC4[C@@]5(C)CC[C@H](O[C@@H]6O[C@H](C(=O)O)[C@@H](O[C@@H]7OC[C@@H](O)[C@H](O)[C@H]7O)[C@H](O)[C@H]6O)C(C)(C)C5CC[C@]43C)C2C1O (some centres undefined) | inactive | inactive |
| c1ccc(-c2csc(N3CCOCC3)n2)cc1 | inactive | inactive |
| Cc1cccc(Oc2cnc(=O)[nH]c2)c1 | inactive | inactive |
| CC1OC(OC2C(C)OC(OC3C(O)C(CO)OC(O[C@H]4CC[C@@]5(C)C(CC[C@]6(C)C5CC=C5C7[C@@H](C)[C@H](C)CC[C@]7(C(=O)O)CC[C@]56C(=O)O)C4(C)C)C3O)C(O)C2O)C(O)C(O)C1O (some centres undefined) | inactive | inactive |
| N#Cc1cc(F)cc(-c2nc(-c3ccccn3)no2)c1 | inactive | inactive |
| COC(=O)Cc1cc2c(c([N+](=O)[O-])c1)N(C(=O)CC[C@H](N)C(=O)O)CC2 | inactive | inactive |
| CC[C@@H](O)C[C@@H]1C(C)=C[C@@H]2CCCC[C@@H]2[C@@]1(C)C(=O)O | inactive | inactive |
| COC(=O)CC(C)(O)CC(=O)OCc1ccc(O[C@@H]2O[C@H](CO)[C@@H](O)[C@H](O)[C@H]2O)cc1 (some centres undefined) | inactive | inactive |
| CC(C)(C)c1ccc(S(=O)(=O)NCc2ccc(C(=O)Nc3cccnc3)cc2)cc1 | inactive | inactive |
| C=CC(C)(C)C12C=C(OC)C(=O)N3C(C(C)C)C(=O)NC31N(OC)c1ccccc12 (centres undefined) | inactive | inactive |

— PubChem BioAssay (NCATS)
